Each structure is given as a SMILES string. About 30 (0.05%) of roughly 63,000 compounds were called active. How the calls were made is not given here. A selection follows.

G protein-activated inward rectifier potassium channel 2 (Homo sapiens), sequence (P48051 whole entry, looked up): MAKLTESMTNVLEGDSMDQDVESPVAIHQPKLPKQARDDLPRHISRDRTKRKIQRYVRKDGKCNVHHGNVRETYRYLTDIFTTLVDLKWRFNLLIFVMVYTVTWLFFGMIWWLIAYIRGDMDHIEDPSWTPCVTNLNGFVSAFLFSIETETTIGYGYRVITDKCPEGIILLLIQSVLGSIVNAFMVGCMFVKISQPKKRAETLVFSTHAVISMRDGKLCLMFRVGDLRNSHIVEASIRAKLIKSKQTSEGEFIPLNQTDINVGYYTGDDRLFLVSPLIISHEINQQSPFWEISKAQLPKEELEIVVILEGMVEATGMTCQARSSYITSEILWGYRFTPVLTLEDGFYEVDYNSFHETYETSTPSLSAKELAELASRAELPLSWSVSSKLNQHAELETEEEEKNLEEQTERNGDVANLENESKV

The test addresses G protein-activated inward rectifier potassium channel 2 (Homo sapiens) (UniProt P48051). Description: opens human GIRK2 potassium channels (AID 1259325). As to conditions: HEK293-GIRK2 thallium flux, Thallos fluorescence, MPD.
Regarding `Cc1nc(-c2ccc(N3CCN(C(=O)NCc4ccc(F)cc4)CC3)nc2)no1`, the outcome was inactive.

On to `O=C(Cc1ccc(F)cc1)N1CC(c2nc(-c3cccnc3)no2)C1`, for which the molecule was called inactive.

As to `CCc1cc(=O)n(CCNC(=O)COc2ccc(F)cc2F)cn1`, the molecule was classed as inactive.

`COc1ccc(S(=O)(=O)Nc2ccc3c(c2)N(C(=O)c2ccccc2)CCC3)cc1F`: the result was inactive.

In the case of `NC(=O)c1ccccc1OCC#CCNC(=O)c1ccc(=O)[nH]c1`, the molecule was classed as inactive.

On to `COC(=O)c1ccc2c(=O)n(-c3cc(OC)cc(OC)c3)c(N3CCSCC3)nc2c1`, for which the molecule was classed as inactive.

For `Cc1cc(C(=O)Nc2nc(C(=O)N3CCN(c4cc(Cl)ccc4C)CC3)co2)no1`, the molecule was classed as inactive.

On to `Cc1nc(-c2cccc(NC(=O)c3coc(NC(=O)c4cnccn4)n3)c2)cs1`, for which the molecule was called inactive.

In the case of `COc1ccc(NC(=O)Cn2c(=O)nc(N3CCC(C)CC3)c3ccccc32)cc1Cl`, the molecule was called inactive.

With `CC(C)c1nnc(C2CCN(Cc3cccnc3)CC2)o1`, the call was inactive.

For `CN1CCC(n2cnc(-c3ccc(F)cc3)c2-c2ccnc(N)n2)CC1`, the molecule was classed as inactive.

Consider `Cc1ccccc1N1CCN(c2nccn3c(=O)n(CC(=O)Nc4ccc(Cl)cc4)nc23)CC1`, for which the call was inactive.

Regarding `Cn1c(=O)c2c(nc(SCCO)n2Cc2ccccc2)n(C)c1=O`, the molecule was called inactive.

In the case of `O=C(CSc1nnc(Cn2ccc(=O)[nH]c2=O)o1)N1CCC(Cc2ccccc2)CC1`, the outcome was inactive.

Consider `COc1ccc(-c2cc3nn(CC(=O)NCc4ccccc4Cl)c(=O)n3c(C)n2)cc1`, for which the molecule was called inactive.

In the case of `COc1cccc(NC(=O)c2cn(CC(O)c3ccccc3)nn2)c1` (configuration not stated), the outcome was inactive.

Regarding `CN(C)CCn1c2c(c(=S)[nH]c1=O)CCC2`, the call was inactive.

With `CCOC(=O)CCC(=O)N1CCN(Cc2csc(-c3ccccc3)n2)CC1`, the outcome was inactive.

As for `Cc1cc(N2CCN(C(=O)NC3CCCC3)CC2)ncn1`, the outcome was inactive.

`COc1ccc(C)cc1N1CCn2c1nc1c2c(=O)n(Cc2cccc(C)c2)c(=O)n1C`: the molecule was called inactive.

For the molecule `Nc1nc(Nc2ccc(F)c(F)c2)ncc1[N+](=O)[O-]`, the result was inactive.

Regarding `O=C(NCc1cccs1)N1C2CCC1COC2`, the molecule was classed as inactive.

Consider `CN1CCC(CNC(=O)c2cc(Br)ccc2Cl)CC1`, for which the result was inactive.

With `COc1ccccc1C(=O)NCCN1CCN(c2ccccc2OC)CC1`, the result was inactive.

As to `CCNC(=O)c1cn(-c2ccc(SCC(=O)Nc3ccc(C)cc3)nn2)cn1`, the outcome was inactive.

Turning to `Cn1cnnc1SCCNC(=O)CNC(=O)c1ccc(=O)[nH]c1`, the outcome was inactive.

Turning to `CC(C)c1ccccc1NC(=O)Cc1cc(=O)[nH]c(SCc2ccc(F)cc2)n1`, the molecule was called inactive.

For `O=C(NCc1ccccc1)Nc1nnc(-c2ccco2)o1`, the result was inactive.

Regarding `NC(=O)c1ccccc1OCC#CCNC(=O)C1CCC1`, the molecule was called inactive.

Consider `Cc1cc(C(O)CCNC(=O)Nc2ccccc2)c(C)o1` (configuration not stated), for which the molecule was classed as inactive.

In the case of `C#CCSc1nnc(N2CCN(c3ccccc3OC)CC2)s1`, the molecule was classed as inactive.

`O=C(c1ccncc1)N1CCc2cc(S(=O)(=O)N3CCOCC3)ccc21`: the call was inactive.

Regarding `COc1ccc(NC(=O)C(=O)NCCC2=CCCCC2)cc1Cl`, the molecule was called inactive.

Consider `COc1ccc(-n2c(C)c(C)n3c4c(=O)n(CC(C)C)c(=O)n(C)c4nc23)cc1`, for which the call was inactive.

Take `CCOc1ccccc1C(=O)Nn1cnc2c(cnn2-c2cccc(Cl)c2)c1=O`: the result was inactive.

`CCN(CC)C(=O)Oc1ccc2c(=O)c(-c3ccc(Br)cc3)coc2c1`: the result was inactive.

Consider `COc1ccccc1N1CCN(CCNC(=O)c2ccc(F)cc2)CC1`, for which the molecule was called inactive.

As to `CCOC(=O)c1ccc(NC(=O)c2coc(NC(=O)C3CC3)n2)cc1`, the result was inactive.

In the case of `CCN(CC)c1ccc(-c2noc(CN3CCN(c4cccc(C)c4)CC3)n2)cn1`, the outcome was inactive.

Regarding `CCCCCn1c(=O)c2c(nc3n2CC(C)CN3c2ccc(Oc3ccccc3)cc2)n(C)c1=O` (configuration not stated), the molecule was called inactive.

As for `Cc1cc(C(=O)NCC#CCOc2ccc3c(c2)OCO3)c(C)o1`, the result was inactive.

As to `COc1cc(OC)cc(N(C)S(=O)(=O)c2ccsc2-c2nc(-c3cccc(C)c3)no2)c1`, the molecule was called inactive.

On to `O=C(CSc1nnc(-c2ccc(Cl)cc2)c2ccccc12)N1CCOCC1`, for which the outcome was inactive.

Regarding `Cc1csc(SCC2CCN(S(=O)(=O)c3cccc(C(F)(F)F)c3)CC2)n1`, the molecule was classed as inactive.

Turning to `CC(C)(C)OC(=O)COc1ccc2c(c1)O/C(=C\c1cc(Cl)cc3c1OCOC3)C2=O`, the outcome was inactive.

`Cc1nc(SCc2ccccc2)[nH]c(=O)c1CC(=O)Nc1ccc(C(C)C)cc1`: the molecule was classed as inactive.

`Cc1ccc(S(=O)(=O)N(Cc2ccc(Cl)cc2)C(=O)N2CCN(C)CC2)cc1`: the result was inactive.

In the case of `COc1ccc(C)c2sc(N(CCCn3ccnc3)C(=O)/C=C/c3cccs3)nc12`, the outcome was inactive.

Take `CCC(C(=O)Nc1cc(F)ccc1F)n1cc(-c2nc(-c3cnccn3)no2)ccc1=O` (configuration not stated): the call was inactive.

On to `COc1cc(NC(=O)Cn2cnc3c(-c4ccc(Cl)cc4)csc3c2=O)cc(OC)c1`, for which the call was inactive.

Take `COc1ccccc1OCC#CCNC(=O)c1cnccn1`: the molecule was classed as inactive.

Consider `Cc1cc(C)c2c(c1)c(=O)c1c(n2C)CCN(C(=O)Nc2cc(Cl)ccc2C)C1`, for which the call was inactive.

Consider `COc1ccc(C2(CNC(=O)C3CCN(S(C)(=O)=O)CC3)CCOCC2)cc1`, for which the molecule was called inactive.

In the case of `O=C(CSc1cc(C(F)(F)F)c2cc3c(cc2n1)OCO3)NCc1ccco1`, the outcome was inactive.

In the case of `O=C(Cc1ccc(NS(=O)(=O)c2c(F)cccc2F)cc1)NCc1cccs1`, the molecule was classed as inactive.

Consider `Cc1nn(-c2ncc(NC(=O)c3cccc4ccccc34)cn2)c(C)c1C`, for which the molecule was classed as inactive.

As to `Cc1nc(C)c(-c2nnc(NC(=O)COc3cccc4c3OC(C)(C)C4)o2)s1`, the outcome was inactive.

Take `COc1ccc(F)cc1S(=O)(=O)N1CCN=C1c1ccccc1`: the result was inactive.

In the case of `O=C(CSCc1ccccc1)Nc1cnoc1`, the molecule was called inactive.

`COc1ccc(Cn2cc(S(=O)(=O)N3CCCCC3)ccc2=O)cc1F`: the call was inactive.

Take `O=C(CC1CCCC1)N(CCc1cccs1)Cc1ccoc1`: the outcome was inactive.

With `Cc1cc(SCC(=O)c2ccc3c(c2)OCO3)nc(C(C)C)n1`, the molecule was called inactive.

On to `C=C(C)COc1ccc(-c2nc(N)nc(C(F)(F)F)c2-c2ccccc2OC)c(O)c1`, for which the call was inactive.

Take `CCOC(=O)C1CCc2sc(NC(=O)C3CCCN(Cc4nc(-c5cccnc5)no4)C3)nc21` (configuration not stated): the molecule was classed as inactive.

For the molecule `CCOC(=O)CN1CCC(c2nnc(-c3ccc(F)cc3)o2)CC1`, the molecule was called inactive.

With `CCOC(=O)c1cnn2ccc(NC(=O)C(c3ccccc3)c3ccccc3)cc12`, the molecule was classed as inactive.

Consider `O=C1CC(c2nc3ccccc3n2CCOc2ccccc2)CN1c1ccccc1` (configuration not stated), for which the molecule was classed as inactive.

Turning to `COc1ccccc1N1CCN(CC(=O)N2CCN(S(C)(=O)=O)CC2)C1=O`, the outcome was inactive.

Consider `COc1ccccc1NC(=O)CN1N=NC2C(=O)N(c3ccc(F)c(F)c3)C(=O)C21` (configuration not stated), for which the outcome was inactive.

For the molecule `CCOc1ccc(C2C(C(=O)c3sc(C)nc3C)=C(O)C(=O)N2CCCN(C)C)cc1` (configuration not stated), the molecule was called inactive.

On to `CN(C)C(CNC(=O)C1c2ccccc2Oc2ccccc21)c1cccn1C` (configuration not stated), for which the result was inactive.

As to `CCCN(C)c1nccn2c(=O)n(CC(=O)Nc3cccc(CC)c3)nc12`, the result was inactive.

For `CCOC(=O)c1ccc(NC(=O)Cn2ccn(Cc3ccc(Cl)cc3)c(=O)c2=O)cc1`, the result was inactive.

On to `Cc1nc(C)c(-c2ccc(=O)n(CCNC(=O)C3CCN(S(C)(=O)=O)CC3)n2)s1`, for which the call was inactive.

As to `O=C(c1ccc2c(c1)OCO2)N1CCC(CSc2ccccn2)CC1`, the molecule was called inactive.

As to `COc1ccc(S(=O)(=O)N2CCCOC2CNC(=O)C(=O)NCc2ccc(C)cc2)cc1OC` (configuration not stated), the molecule was classed as inactive.

For the molecule `Cn1c(=O)n(CCc2ccccc2)c(=O)c2c(N3CCN(C(=O)c4ccco4)CC3)ccnc21`, the molecule was called inactive.

Turning to `COc1cccc(CSc2nc(C)c(CC(=O)NCc3cccs3)c(=O)[nH]2)c1`, the outcome was inactive.

For `COc1ccc(NC(=O)CSc2nnc(C3CC(=O)N(c4ccc(C)cc4)C3)o2)cc1` (configuration not stated), the molecule was classed as inactive.

On to `O=C(O)CCC/C=C\C[C@@H]1C(/C=C/[C@@H](O)COc2cccc(C(F)(F)F)c2)[C@H](O)C[C@@H]1O` (some centres not stated), for which the molecule was called inactive.

Turning to `O=C(CSc1ccc(-c2nc(-c3ccccc3)no2)cn1)NCc1ccc2c(c1)OCO2`, the molecule was classed as inactive.

For `CCCNC(=O)Cn1nc2c(c1NC(=O)COc1ccccc1F)CSC2`, the molecule was called inactive.

Turning to `O=C(COc1ccc(Cl)cc1)Nc1ccc(N2CCCCS2(=O)=O)cc1`, the molecule was classed as inactive.

Regarding `O=C1CC(C(=O)Nc2ccccc2Cl)n2c(nc3ccccc32)N1` (configuration not stated), the molecule was classed as inactive.

Take `COCCNC(=O)c1[nH]c2ccccc2c1NC(=O)c1cccc(C)c1`: the result was inactive.

As for `COc1cc(/C=C2\Oc3c4c(cc(C)c3C2=O)OCN(C2CC2)C4)cc(OC)c1OC`, the call was inactive.

For the molecule `CCc1ccc(NC(=O)NCCNc2cc(Nc3ccccn3)ncn2)cc1`, the call was inactive.

Regarding `Cc1cc(C)n(-c2cc(SCC(=O)N3CCCC3)ncn2)n1`, the molecule was classed as inactive.

On to `COc1ccc(-c2ccc(C)c(NC(=O)c3cc4ccccc4oc3=O)c2)nn1`, for which the call was inactive.

Consider `Cn1cccc(C(=O)Nc2ccc3c(c2)CCC(=O)N3)c1=O`, for which the molecule was called inactive.

In the case of `O=C(CCn1c(=O)oc2ccc(Cl)cc21)N1CCN(c2ccccc2Cl)CC1`, the outcome was inactive.

In the case of `COc1cccc(OCc2nc3c(C)cccc3[nH]2)c1`, the outcome was inactive.

As for `CCC(C)c1ccc(Cn2c(CO)nc3ccccc32)cc1` (configuration not stated), the molecule was called inactive.

With `CC(=O)c1cccc(NC(=O)CCCn2cnc(-c3ccc(F)cc3)cc2=O)c1`, the molecule was called inactive.

On to `COCCn1c(SCc2nc(-c3ccc(Cl)cc3)no2)nc2cc3c(cc2c1=O)OCO3`, for which the molecule was classed as inactive.

For the molecule `CCOc1cc(C(=O)Nc2ccc3c(c2)N(C(C)=O)CCC3)cc(OCC)c1OCC`, the outcome was inactive.

In the case of `Cn1cnnc1SCc1cc(=O)c(OCC(=O)NCc2ccco2)co1`, the molecule was called inactive.

As to `COC(=O)c1[nH]c(C)c(C(O)=C2C(=O)C(=O)N(CCCN(C)C)C2c2cccs2)c1C` (configuration not stated), the outcome was inactive.

Consider `O=C(Nc1nc(-c2cc3ccccc3o2)cs1)c1ccc(S(=O)(=O)N2CCOCC2)cc1`, for which the molecule was called inactive.

Consider `Cc1ccnc(Nc2cc(NCCNC(=O)Nc3cccc(Cl)c3)ncn2)c1`, for which the outcome was inactive.

Take `COc1cccc(NC(=O)CSc2ncc(S(=O)(=O)c3ccc(Cl)cc3)c(=O)[nH]2)c1`: the call was inactive.

In the case of `O=S(=O)(Cc1nc(-c2cccc(Cl)c2)no1)c1ccccc1`, the outcome was inactive.

The values above are taken from PubChem BioAssay AID1259325 (C. David Weaver Laboratory, Vanderbilt University, 2017).
